Test results as given in PubChem BioAssay (NCI).
The panel holds about 83,000 compounds, 20% with a hit somewhere; the sample as a whole holds those more often.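 Step 1: grow cells in 96-well plates. Step 2: add test compound at a single concentration. Step 3: incubate 48 h. Step 4: record percent growth.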 A number with no mark means an inactive call. Calls of active or inactive are those of the source. The calls were made as follows: active = growth percent below 10; inactive = the rest.

Test system: MDA-MB-468 breast
Test: NCI-60 one-dose screen, 48 h (100 = growth as untreated, 0 = no growth, -100 = all killed)
Settings: 10 µM unless noted

Row | Structure (SMILES) | growth
1 | NC(=S)c1csc(CCNC(=O)c2ccccc2)n1 | 109%
2 | CCc1cnc(=S)n(-c2ccccc2)c1 | 117%
3 | CN(C)C/C=C/C(=O)Nc1cc2c(Nc3ccc(F)c(Cl)c3)ncnc2cc1O[C@H]1CCOC1 | -40.5% (active)
4 | CCOC(=O)C1=C(COCCN)NC(C)=C(C(=O)OC)C1c1ccccc1Cl (stereo not given) | 17%
5 | [O-][n+]1ccccc1CCN(O)CCc1cccc[n+]1[O-] | 110%
6 | O=C1CCC23OC(c4ccccc4N12)C(O)C(O)C3O (stereo not given) | 114%
7 | CCCC1C(C(=O)OCC)=C(N)Oc2cc(O)ccc21 (stereo not given) | 110%
8 | CC12CCC(CC1)C(C)(C)O2 | 108%
9 | O=C(O)CCC(=O)c1ccc(C2CCCCCC2)cc1 | 105%
10 | C=CCCCOC1[C@H](OCc2ccccc2)C(OCc2ccccc2)C(OC)O[C@@H]1CNC(=O)c1cccc(I)c1 (stereo not given in full) | 24.8%
11 | CC(=O)n1cc(C=O)c2ccccc21 | 112%
12 | Cc1ccc(N2C(=O)/C(=C/C=C/c3ccco3)SC2=S)cc1 | 50.7%
13 | CCCC[N+]1(C)CCN=C1Cc1ccccc1 (stereo not given) | 82.3%
14 | Cc1ccc2c(n1)C(=O)C(Cl)=C(Nc1ccc(C(=O)OC(C)(C)C)cc1)C2=O | -50.3% [9.25 µM] (active)
15 | COc1cccc2cc(N(C)c3nc(C)nc4ccsc34)ccc12 | 20.2%
16 | COc1ccc(NC(=O)c2ccc(Nc3ncnc4[nH]c(C)c(C)c34)cc2)cc1 | 119%
17 | C=CCN(/C=C/CN(CC=C)CC=C)CC=C | 99.3%
18 | COCCOC(=O)NC(=O)Nc1ccc(/C(=N/O)c2ccc(Cl)cc2)cc1 | 19.8%
19 | Cn1c([N+](=O)[O-])cnc1/C=C1\Oc2ccc(Cl)cc2C1=O | 7.19% (active)
20 | Nc1nnc(C(=O)c2cnc3n(c2=O)CCCCC3)s1 | 90.4%

Row | Structure (SMILES) | growth
21 | CCOC(=O)/C(C#N)=C(/C)C1CC1 | 98.3%
22 | O=C(O)CCC(=O)OC[C@@H](NC(=O)C(Cl)Cl)[C@H](O)c1ccc([N+](=O)[O-])cc1 | 95.5%
23 | CCCCCc1ccc(S(=O)(=O)Nc2cccc(-c3csc(NC(=O)CCCCCN4CCN(CCO)CC4)n3)c2)cc1 | 85%
24 | O=C1/C(=C/c2ccc(O)cc2)Oc2ccc(Cl)cc21 | 131%
25 | CNC(=O)Nc1ccc(Nc2cc(-c3ccc(-n4cccn4)cc3)[nH]n2)c(C)c1 | 96.3%
26 | CC1CCC2(OC1)OC1CC3C4CC=C5CC(O)CCC5(C)C4CCC3(C)C1C2C (stereo not given) | 89.4%
27 | O=c1[nH]cc(/C=N\Nc2ccccc2)c(=O)[nH]1 | 90.7%
28 | Fc1ccc([I+]c2ccc(F)cc2)cc1 | 30%
29 | CN1C(=O)CNC(=O)[C@H](NC(=O)c2nc3ccccc3cc2O)CSSC[C@H]1C(=O)NCCCc1nc2ccccc2cc1O | 22.3%
30 | CCOC(=O)Nc1cc(-c2ccc(C)c(NS(C)(=O)=O)c2)nn2c(C)nnc12 | -26% (active)
31 | Nc1c(C(=O)Nc2ccccc2)sc2nc3c(cc12)CN(C(=O)OCc1ccccc1)CC3 | 63.8%
32 | c1ccc(Cc2ccccc2)cc1 | 92.9%
33 | O=[N+]([O-])c1ccc(-c2nc(-c3ccccc3)c(-c3ccccc3)n2-c2ccccc2)cc1 | 2.29% (active)
34 | CC12CCC(O)CC1=CCC1C2CCC2(C)C3=NN=CC3CC12 (stereo not given) | 92.1%
35 | CCCc1cc2c(cc1Br)OCO2 | 115%
36 | N=C1CCC(=N)c2c1c(O)c1ccccc1c2O | 93.7%
37 | N#CC(C(=O)/C(=N/NC(=O)c1ccccc1O)C(C#N)c1ccccc1)c1ccccc1 (stereo not given) | 67.1%
38 | COC(=O)c1nc(-c2ccccc2)oc1S(=O)(=O)N1CCC(C(N)=O)CC1 | -14.6% (active)
39 | Clc1ccc(N/N=c2/oc3ccccc3cc2-c2cc3ccccc3[nH]2)cc1 | 59.8%
40 | COc1cc(C(=O)N2N=C(c3ccc(S(C)(=O)=O)cc3)CC2c2ccco2)cc(OC)c1OC (stereo not given) | 36.7%
